Assay results as given in PubChem BioAssay.
“And” between values parts separate entries of the source, which are not always exact repeats. Equal values may be shown once. Results filed as inconclusive are left out. The source made the active and inactive calls. Unless noted, the rule behind the calls is not given here.

Key:
[1] = stimulators of insulin release from INS-1E, primary screen, cell-based, 5 mM glucose, NPC library (AID 1117329;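 active = compound raises insulin release from rat beta cells at 5 mM glucose, no numeric limit stated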); conditions: rat INS-1E insulin secretion, at 10 µM, stronger effect = higher value
[2] = growth inhibition of GSK3B-pretreated HCT116 cells – cell-based, CellTiter-Glo, 0.2 to 20 µM (AID 1117336;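 active = compounds lowering colon cancer cell viability after pretreatment blocking the GSK3B kinase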); conditions: HCT116 viability after GSK3B inhibitor, at 20 µM, stronger effect = higher value
[3] = inhibition of endothelial tube formation, primary screen, imaging, VEGF stimulated, CD31 staining, tube area, NPC library (AID 1117340;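 active = compound that reduces growth-factor-driven endothelial tube area in a mixed cell culture, no cutoff stated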); conditions: VEGF-stimulated ADSC/ECFC co-culture, at 10 µM, stronger effect = higher value
[4] = GLP1 release stimulators, primary, NCI-H716, NPC library (AID 1117341;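 active = compound raises GLP1 secretion from the human gut endocrine cells, with no numeric limit stated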); conditions: NCI-H716 cells, at 10 µM, stronger effect = higher value
[5] = HCT116 colon cancer cell growth inhibition, primary screen, CellTiter-Glo luminescence, NPC library (AID 1117342;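 active = compounds that lower survival of HCT116 colon cancer cells in the luminescence readout, no numeric limit stated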); conditions: at 20 µM (top of the series)
[6] = reduced SW480 viability measured with CellTiter-Glo, NPC library, primary (AID 1117343;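 active = compounds that lower viability of the colon cancer cells in the luminescence readout, with no numeric limit stated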); conditions: CellTiter-Glo luminescence; at 20 µM (top of the series)
[7] = NPC library primary testing for decreased DLD-1 cell viability via CellTiter-Glo (AID 1117346;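 active = compounds that lower survival of DLD-1 colon cancer cells in the luminescence readout, no cutoff given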); conditions: DLD-1 viability, CellTiter-Glo luminescence; at 20 µM (top of the series)
[8] = modulation of C. elegans fzo-1 (AID 1259413);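 note: fzo-1 mutant C. elegans worms in liquid wells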; conditions: C. elegans fzo-1 modulator screen, mean read-out; stronger effect = higher value
[9] = EMT-state selective cytotoxicity in co-culture – imaging, PC-3E GFP, TEM4-18 mCherry, primary screen (AID 1345086;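 active = compounds killing one labelled cell type while sparing the other, by normalised counts and ratio limits, not self-fluorescent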;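 for all read-outs here: cells exposed to compound for 72 h before imaging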;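 for red/green cell ratio (normalised): normalised mesenchymal count divided by normalised epithelial count so high means epithelial killing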); conditions: PC-3E GFP / TEM4-18 mCherry co-culture, imaging cell counts, at 1 µM; for red/green cell ratio (normalised): actives lie on both sides, counts scaled to control wells, 1 = unselective
[10] = system: Aerobactin synthetase IucA (Klebsiella pneumoniae); test: inhibition of K. pneumoniae IucA enzyme – biochemical, Tocris library, absorbance (AID 1345561); conditions: purified IucA enzyme assay, absorbance (OD) read-out; stronger effect = lower value;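 tested at 8 µM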;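 note: 100% = enzyme without compound and 0% = no enzyme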
[11] = viability loss in pontine glioma line – cell-based, JHH-DIPG-1, MIPE4.0, CellTiter-Glo, qHTS, dose response (AID 1347062; cut-off not given, nearly all actives have AC50 up to about 27 µM); conditions: JHH-DIPG-1 viability, CellTiter-Glo ATP luminescence
[12] = viability loss in pontine glioma line – cell-based, SU-DIPG-IV, MIPE4.0, CellTiter-Glo, qHTS, dose response (AID 1347063; cut-off not given, nearly all actives have AC50 up to about 30 µM;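 note: compound exposure lasted 48 hours before the viability readout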); conditions: CellTiter-Glo ATP luminescence
[13] = viability loss in pontine glioma line – cell-based, SU-DIPG-XVII, MIPE5.0, CellTiter-Glo, qHTS, dose response (AID 1347060; cut-off not given, nearly all actives have AC50 up to about 26 µM); conditions: CellTiter-Glo ATP luminescence
[14] = viability loss in pontine glioma line – cell-based, SU-DIPG-XIII, MIPE4.0, CellTiter-Glo, qHTS, dose response (AID 1347061; cut-off not given, nearly all actives have AC50 up to about 37 µM;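 note: cells exposed to compound for 48 hours before readout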); conditions: CellTiter-Glo ATP luminescence
[15] = viability loss in pontine glioma line – cell-based, SU-DIPG-XIII, MIPE5.0, CellTiter-Glo, qHTS, dose response (AID 1347064; cut-off not given, nearly all actives have AC50 up to about 23 µM); conditions: CellTiter-Glo ATP luminescence
[16] = measured here: epithelial PC-3E GFP cell survival
[17] = measured here: mesenchymal TEM4-18 mCherry cell survival

| SMILES | insulin secretion stimulation [1] | viability decrease [2] | tube area decrease [3] | GLP1 secretion stimulation [4] | inhibition of viability [5] | viability decrease (inhibition) [6] | viability decrease (inhibition) [7] | mean signal [8] | red/green cell ratio (normalised) [9] | normalised cell number [9, 16] | normalised cell number [9, 17] | remaining activity [10] | outcome [11] | outcome [12] | outcome [13] | AC50 [14] | outcome [15] | outcome [14] |
| --- | --- | --- | --- | --- | --- | --- | --- | --- | --- | --- | --- | --- | --- | --- | --- | --- | --- | --- |
| O=C1CC2(CCCC2)CC(=O)N1CCCCN1CCN(c2ncccn2)CC1 | -0.8% (inactive) | 20.1% (inactive) | -1.5% (inactive) | 1.7% (inactive) | 39.4% (inactive) | 20.4% (inactive) | 1.7% (inactive) | 228 (inactive) | 1.04 (inactive) | 1.05 | 1.09 | 109% (inactive) |  |  |  |  |  |  |
| CCc1nn(CCCN2CCN(c3cccc(Cl)c3)CC2)c(=O)n1CCOc1ccccc1 | -1.1% (inactive) | 67.2% (active) | 30.7% (inactive) | -2.9% (inactive) | 85.7% (active) | 91.5% (active) | 81.3% (active) | 239 (inactive) | 1.11 (inactive) | 0.96 | 1.06 | 104% (inactive) |  |  |  |  |  |  |
| c1cnc(N2CCN(Cc3ccc4c(c3)OCO4)CC2)nc1 | 1% (inactive) | -13.4% (inactive) | -4.5% (inactive) | 10.3% (inactive) | 4.13% (inactive) | -7.2% (inactive) | -20% (inactive) | 255 (inactive) | 1.12 (inactive) | 0.85 | 0.96 | 119% (inactive) |  |  |  |  |  |  |
| COc1ccc(CN2CCN(C(c3ccc(F)cc3)c3ccc(F)cc3)CC2)c(OC)c1OC | 1.6% (inactive) | 108% (active) | -1.5% (inactive) | 2.3% (inactive) | 110% (active) | 133% (active) | 101% (active) | 204 (inactive) | 1.08 (inactive) | 0.96 | 1.03 |  |  |  |  |  |  |  |
| COCCCC/C(=N\OCCN)c1ccc(C(F)(F)F)cc1 | 1.6% (inactive) | -112% (inactive) | -2.4% (inactive) | -1.9% (inactive) | 37.3% (inactive) | 15.4% (inactive) | 23.5% (inactive) | 245 (inactive) | 0.92 (inactive) | 1.1 | 1.01 | 125% (inactive) | inactive | inactive |  |  |  |  |
| CN1CCC(=C2c3ccccc3C=Cc3ccccc32)CC1 | 0.2% (inactive) | 48.8% (inactive) | 43.3% (active) | 11.9% (inactive) | 39% (inactive) | 100% (active) | 31.8% (inactive) | 251 (inactive) | 1.06 (inactive) | 0.91 | 0.97 | 104% (inactive) |  |  | inactive | 23.5 µM (active) | inactive |  |
| Cc1cccc(C)c1NC(=O)C(C)N (stereo unspecified) | 0.2% (inactive) | -2.3% (inactive) | -7.9% (inactive) | -0.6% (inactive) | -4.1% (inactive) | 0.1% (inactive) | -5.7% (inactive) | 270 (inactive) | 0.66 (inactive) | 1.32 | 0.88 |  |  |  |  |  |  |  |
| Clc1ccc2c(c1)CCc1cccnc1C2=C1CCNCC1 | 37.7% (active) | 50.4% (active) | 9.9% (inactive) | 21.1% (active) | 55.5% (active) | 97.8% (active) | 30% (inactive) | 228 (inactive) | 0.84 (inactive) and 1.39 (inactive) | 1.16 and 0.83 | 0.98 and 1.15 |  |  |  |  |  |  |  |
| CCC1=C(C)CN(C(=O)NCCc2ccc(S(=O)(=O)NC(=O)NC3CCC(C)CC3)cc2)C1=O (stereo unspecified) | 29.4% (active) | 34.1% (inactive) | -7.2% (inactive) | 2.3% (inactive) | 2.4% (inactive) | 17.1% (inactive) | 7.8% (inactive) | 255 (inactive) | 0.86 (inactive) | 1.22 | 1.05 | 90.7% (inactive) | inactive | inactive | inactive |  | inactive | inactive |
| Nc1nc(N)nc(-c2cc(Cl)ccc2Cl)n1 | 2% (inactive) | 20.3% (inactive) | -11.3% (inactive) | -1.2% (inactive) | -27.9% (inactive) | -12.5% (inactive) | -18.2% (inactive) | 297 (inactive) | 1.01 (inactive) | 1.08 | 1.09 | 103% (inactive) | inactive |  | inactive |  |  | inactive |
| CCN1CCN(c2cc3c(cc2F)c(=O)c(C(=O)O)cn3C2CC2)CC1 | -0.15% (inactive) | 38% (inactive) | 8.4% (inactive) | 0.4% (inactive) | 36.2% (inactive) | 11.7% (inactive) | -6.2% (inactive) | 280 (inactive) | 1.09 (inactive) | 1.12 | 1.23 |  |  |  |  |  |  |  |
| CNS(=O)(=O)Cc1ccc2[nH]cc(CCN(C)C)c2c1 | 0.3% (inactive) | -2.3% (inactive) | 15.1% (inactive) | 1.4% (inactive) | -2.93% (inactive) | 66.2% (active) | -3.8% (inactive) | 224 (inactive) | 1.17 (inactive) | 1.07 | 1.25 | 127% (inactive) | inactive | inactive |  |  |  | inactive |
